Compounds without any hit were thinned out: in the full panel of roughly 83,000, 20% have a hit.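 Note: values are percent growth. 100 is the growth of untreated cells, values between 100 and 0 indicate rising inhibition; between -100 and 0 indicates cell death.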 Values without a mark were called inactive. Active and inactive are the calls of the source. The calls were made as follows: active = growth percent below 10; inactive = the rest.
System: HL-60(TB) leukemia
Experiment: NCI-60 one-dose screen, 48 h (100 = growth as untreated, 0 = no growth, -100 = all killed)
Settings: 10 µM unless noted

SMILES	growth
C=C(C)[C@@H]1C[C@@H]2Cc3cc(Cl)ccc3N1O2	-8.6% (active)
CCn1cc(C(=O)NN=C2CCCCCC2)c(=O)c2ccc(C)nc21	80.2%
CN1CCN(Cc2ccc(NC(=O)c3nc4ccc5[nH]ncc5c4c4c3CCCC4)cc2C(F)(F)F)CC1	-57.4% (active)
O=[N+]([O-])c1cccc(-c2nc3sccn3c2-c2ccnc(NCCCNS(=O)(=O)c3ccc(Br)cc3)n2)c1	19.2%
CCOCCOCCOCCOCCOCCOCCOCCOCCOCCO (tested in a mixture with another compound)	-54.9% (active)
CCCCC/C(C=C(C#N)C#N)=C/c1ccccc1	6.33% (active)
c1ccc2c(c1)Oc1ccccc1C2C1c2ccccc2Oc2ccccc21	99.4%
Cc1cc(O)c2cc3c(O)c(O)ccc3cc2c1	82.7%
COC(=O)CC[C@@H]1O[C@@H](c2ccc(F)cc2)[C@@H](O)[C@H]1O	113%
OCC1OC(O)C(O)C(O)C1O (stereo not given)	120%
CC[N+](CC)=c1ccc2nc3c(cc(N)c4ccccc43)oc-2c1	-55.6% (active)
O=[N+]([O-])c1cccc2nsnc12	104%
COc1ccc(C2CC(n3nnnc3-c3ccccc3)=NN2)cc1 (stereo not given)	4.11% (active)
CC(=O)C(C)Cc1cc2c(cc1C)C(C)(C)CCC2(C)C (stereo not given)	101%
CCCCCCNCc1cc(C(C)(C)C)cc(CNCCCCCC)c1O	-45.1% (active)
Cc1cc(Cl)c2c(N(C)C)cccc2n1	97.3%
CCOC(=O)c1c(C)c2c(n1Cc1ccccc1)CSc1cc(C#N)c(=O)[nH]c1-2	76.8% [100 µM]
CCCCCN1C(=O)CCC1=O	88.1%
Cc1ccccc1C1N=C2Oc3ccccc3C=C2C(=O)N1 (stereo not given)	2.2% (active)
Nc1c(C(=O)Nc2ccccc2Cl)sc2nc3c(cc12)C(=O)CCC3	67.1%
COc1ccc2[nH]cc(-c3nc(-c4c[nH]c5ncccc45)cs3)c2c1	13.9%
Clc1cc2c(nn1)Nc1ccccc1S2	102%
CCN1CCN(c2nc(NNC(=O)Cc3ccccc3)nc(N3CCN(C(c4ccccc4)c4ccccc4)CC3)n2)CC1	-53.9% (active)
C/C(CC(=O)NNc1ccc([N+](=O)[O-])cc1)=N\Nc1ccc([N+](=O)[O-])cc1	28.8%
CCN1C(=O)N(CC)C2Nn3c(s/c(=C4\C(=O)N(C5CCCC5)c5ccccc54)c3=O)=NC21 (stereo not given)	29.8%
